# The list is not random: actives were taken first. Their share in the collection is about 17%.
# TDP1 cell CPT – growth inhibition of DT40 Tdp1-/-;hTDP1 cells with camptothecin (screen for TDP1 inhibitors); AID 686979; chicken DT40 Tdp1-/-;hTDP1 cells + 20 nM CPT, ATP luminescence, 48 h; Potency, µM (doses to about 46.2 µM), for inactives: at the top dose activity change, negative = growth inhibition, hits mostly inhibitors; hit rate 12% among 420,000; note: % is set by controls: 0 for no effect and ±100 for the full control effect; nearly all actives have a fitted effect of over 55% in size
#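 Chicken DT40 Tdp1-/- cells stably complemented with human TDP1 were seeded at 400 cells/well in medium containing 20 nM camptothecin, exposed to pin-transferred compounds, and grown at 37 °C for at least 48 hr. Viability was read as ATP luminescence.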
# HepG2 tox – counter-screen for TGF-b inhibitors: cytotoxicity in HepG2 cells; HepG2 CAGA-GFP viability, ATP luminescence, 18 h; hit rate 0.76% among 410,000; AID 588856; Potency, µM (series often up to 46.1 µM), for the others: top-dose activity change, negative = cytotoxicity, most hits filed as cytotoxic
#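 CellTiter-Glo luminescence gave cytotoxicity after 18 hours at 37 degrees C. The cells were HepG2 CAGA-GFP in 1% FBS DMEM, stimulated with 500 pg/mL TGF-beta after compound addition. %Activity was normalised to no-cell wells (complete cell-killing) and DMSO (no toxicity), and curves were fitted and classified.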
# HT1080NT lethal – kills 2HG-producing HT-1080-NT fibrosarcoma cells; HT-1080-NT fibrosarcoma viability, CellTiter-Glo ATP luminescence, 48 h; Potency, µM (top dose mostly 46.1 µM), inactives show top-dose activity, negative = less viability, hits mostly cytotoxic; hit rate 1.6% among 360,000;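 note: NT is the 2HG producing partner of a matched IDH1 knockdown line; 0% = DMSO-treated cells and -100% = media-only wells without cells; nearly all actives have a fitted effect of over 55% in size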
#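 HT-1080-NT fibrosarcoma cells (2HG-overproducing), 750 cells/well in RPMI with 5% FBS, dosed after 2 h and incubated 48 h at 37C. CellTiter-Glo luminescence normalized to DMSO and no-cell wells; concentration-response curves fitted and classed.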
# DT40 TDP1 no CPT – qHTS for Inhibitors of human tyrosyl-DNA phosphodiesterase 1 (TDP1): qHTS in cells in absence of CPT. hit rate 15% among 420,000. Potency, µM (doses to about 46.2 µM), for inactives: at the top dose activity change, negative = growth inhibition, hits mostly inhibitors. AID 686978, 2013. DT40 Tdp1-/- hTDP1 cells, no CPT, ATP luminescence, 48 h; note: % is set by controls: 0 for no effect and ±100 for the full control effect; nearly all actives have a fitted effect of over 55% in size
#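 Stably hTDP1-transfected Tdp1-null chicken DT40 cells were treated with library compounds minus camptothecin and grown for at least 48 hr at 37 °C, after which cellular ATP was quantified by luminescence.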
# HT1080 IDH1KD tx – kills HT-1080 cells with IDH1 knockdown; HT-1080 IDH1 knockdown viability, ATP luminescence, 48 h; Potency, µM (series often up to 46.1 µM), without a hit: top-dose activity, negative = toxicity, usual class: cytotoxic; hit rate 2% among 360,000; AID 686971;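 note: 0% = DMSO wells and -100% = cell-free medium wells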
#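 HT-1080-IDH1KD cells (IDH1 knocked down), 750/well in RPMI with 5% FBS, treated with compound 48 h at 37 degrees C. Viability by CellTiter-Glo luminescence, normalised to DMSO and no-cell wells; concentration-response curves classed.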
# TGFb inhibitor – blocks TGF-b signaling; HepG2 CAGA-GFP TGF-b/SMAD3 reporter, GFP fluorescence, 18 h; TGF-beta stimulated, 500 pg/mL final; Potency, µM (top dose mostly 46.1 µM), inactives show at the highest dose activity, negative = inhibition, actives largely listed as inhibitors; hit rate 1.2% among 410,000; AID 588855; note: % is set by controls: 0 for no effect and ±100 for the full control effect; nearly all actives have a fitted effect of over 65% in size
#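 Inhibition was scored as loss of TGF-beta-induced (500 pg/mL final, 18 hours, 37 degrees C) GFP in HEPG2 cells carrying a CAGA-GFP reporter, in DMEM with 1% FBS. Well GFP was summed per cell; Activity was normalised to unstimulated and stimulated DMSO wells, then concentration-response fitting.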
# Numbers without * were called inactive; ? = inconclusive; . = not tested or not shown; ! = not active in a repeat; [ ] = another dose, or the depositor's remark. Calls come from the whole dose curve; as a rule, active = well fitted curve in the direction sought with a large enough effect; inconclusive = small, poorly fitted or top-dose-only effect, or another doubt; inactive = no such curve, though single readings can be large; an effect the other way counts as inactive or inconclusive. Potency is the fitted concentration of half-maximal effect.
SMILES,TDP1 cell CPT,HepG2 tox,HT1080NT lethal,DT40 TDP1 no CPT,HT1080 IDH1KD tx,TGFb inhibitor
CC(/C=C/c1ccccc1)=N\Nc1nc(C)cc(C)n1,4.6µM*,-26%,17%,5.2µM*,8%,?
O=C(NCc1ccccn1)C1Nc2ccc(OC(F)(F)F)cc2C2C=CCC12 (stereo not drawn),?,-66%,4%,?,3%,?
COc1ccc(CCNC(=O)CCc2c(C)nc3c(c(C)nn3-c3ccc(C)c(C)c3)c2C)cc1OC,21µM*,4%,.,16µM*,.,-2%
O=Cc1ccc(C(=O)OCC(=O)NCc2ccco2)cc1,-5%,3%,2%,7%,0%,10%
Cc1cc(=O)[nH]c(SCC(=O)C23CC4CC(CC(C4)C2)C3)c1C#N,8.2µM*,-34%,?,18µM*,?,?
CC(=O)c1c(C)n(-c2cccc(Cl)c2)c2ccc(OC(=O)c3ccccc3)cc12,?,-4%,.,29µM*,.,4%
Cc1c(C(=O)Nc2cccc(C(F)(F)F)c2)oc2ccc(S(=O)(=O)N3CCC4(CC3)OCCO4)cc12,15µM*,3%,.,9.2µM*,.,0%
CCOc1ccc(OCC)c(NC(=O)C2CCN(S(=O)(=O)c3cn(C)cn3)CC2)c1,10%,-2%,.,-3%,.,?
COc1ccc(NC(=O)c2ccc3ccccc3c2OC)cc1,?,-56%,0%,?,-20%,-6%
Cc1cc(C(=O)CN2C(=O)NC3(CCCCC3C)C2=O)c(C)n1Cc1cccs1 (stereo not drawn),-16%,-1%,-4%,?,-4%,-6%
Cc1ccc(OCC(=O)N2CCN(S(C)(=O)=O)CC2)cc1,1%,2%,6%,-12%,5%,1%
O=C1NC(=S)NC(=O)C1Nc1ccc(Cl)cc1,?,-9%,-4%,7.3µM*,1%,-5%
CC(C)(C)OC(=O)N1CCC(c2c(C(=O)N3CCN(C(=O)c4ccco4)CC3)cnn2-c2ccccc2)CC1,-14%,-8%,.,-8%,.,2%
COc1cc(OC)c(/C=N/NC(=O)c2ccc(Cn3nc([N+](=O)[O-])cc3C)cc2)c(OC)c1,1%,10%,-2%,-4%,0%,-6%
CN1CCN(C(=O)c2ccc(-c3ccc(F)c(F)c3)c3ccoc23)CC1,16µM*,-11%,-25%,16µM*,-26%,5%
O=C(Nc1ccc(C(=O)Nc2ccccc2Cl)cc1)c1cccnc1,-22%,1%,8.2µM*,-28%,5.8µM*,-1%
CN1C(=S)SC(C)(C)C1N(O)C(=O)Nc1ccc(Cl)cc1 (stereo not drawn),?,-23%,-2%,?,8%,-25%
Cc1ccc(C2(C)NC(=O)N(CC(=O)NC(C)c3ccccc3)C2=O)cc1 (stereo not drawn),?,-4%,-4%,-3%,-3%,-11%
CC(C)OC(=O)c1ccc2nc3ccccc3nc2c1,1%,7%,?,?,-19%,2%
CCCn1c2ccccc2c2cnn(CC(=O)NC3CCCCC3C)c(=O)c21 (stereo not drawn),?,10%,-2%,18µM*,2%,12%
Cc1cn(C)c(CC(=O)NCc2ccc(F)cc2)c1C(=O)O,4%,-6%,.,-2%,.,0%
COc1ccc(C(=O)/C(=C\c2ccco2)N2C=CC=CC2=C(C#N)C#N)cc1,0.65µM*,-50%,?,0.65µM*,2.9µM*,3.5µM*
CCC(C)NC(=O)Cn1c(=O)n(-c2ccc(OC)c(OC)c2)c(=O)c2ccccc21 (stereo not drawn),3%,11%,.,17%,.,12%
N#Cc1ccc(OCc2c(-c3ccccc3)nnn2CC(=O)O)cc1,7%,0%,3%,-1%,13%,0%
NC1=NC[C@H](Cc2ccccc2)N1CCCCC1CCCCC1,5.2µM*,-105%,-7%,5.2µM*,-6%,?
SMILES,TDP1 cell CPT,HepG2 tox,HT1080NT lethal,DT40 TDP1 no CPT,HT1080 IDH1KD tx,TGFb inhibitor
COc1cc(-c2ccno2)ccc1S(=O)(=O)N1CCN(c2ccc(C(C)=O)cc2)CC1,?,-28%,.,15µM*,.,?
CCCOc1ccc(C2CC(=O)Nc3c2c(C)nn3-c2nncc(-c3cccc(OC)c3)n2)cc1OC (stereo not drawn),3%,-3%,.,-7%,.,1%
O=C(CN(C1CCCCC1)S(=O)(=O)c1ccccc1)NCc1cccnc1,-18%,-1%,10%,-21%,4%,17%
O=C(NNC(=S)Nc1ccc(F)cc1)C1CC1c1ccc(Cl)cc1 (stereo not drawn),?,-6%,-16%,?,-11%,-8%
COc1ccccc1NS(=O)(=O)c1ccc2ccccc2c1,-19%,-1%,3%,-3%,-1%,-7%
O=C1[C@H](Cc2ccccc2)NCCCC[C@@H](c2ccc(Cl)cc2)N1Cc1ccc(Cl)cc1,?,-88%,?,?,?,?
Cc1ccc(C2=Nc3ccccc3N(CC(=O)Nc3ccccc3F)C(=O)C2)cc1C,23µM*,-14%,.,26µM*,.,-15%
COc1ccc(-c2ccc(C(C)=O)cc2)cc1[C@H]1[C@H]2C=CC[C@@H](C)[C@@H]2C(=O)N1Cc1ccccc1,23µM*,3%,14%,16µM*,3%,-5%
CCCNC(=O)C1(C)CCCN(Cc2ccc(-c3ccccc3)o2)C1 (stereo not drawn),23µM*,-37%,-10%,21µM*,?,-16%
CCCCC(NC(C)=O)c1nc2ccccc2n1CCC (stereo not drawn),?,-12%,-3%,5.8µM*,-4%,1%
O=C(O)/C(=N/NC(=O)c1ccc(Cl)cc1)c1ccccc1,8%,15%,3%,17%,10%,29%
COc1cc2nc(=S)n3[nH]c(CCn4nc(C)cc4C)nc3c2cc1OC,1.6µM*,-65%,?,1.3µM*,?,-10%
COc1cc(Nc2c3ccccc3nc3ccccc23)cc(OC)c1OC,7.3µM*,-76%,10µM*,5.2µM*,?,?
Cc1ccc(OCCCCN2CCC(C)CC2)c(Br)c1,23µM*,-8%,-8%,?,-16%,1%

# Source: PubChem BioAssay
